# Source: PubChem BioAssay (Paczesny and Yang Labs, IUPUI and University of Michigan)
# ST2 IL33 inh = inhibitors of human ST2 (IL1RL1) binding to IL-33, primary screen, biochemical, AlphaLISA; inhibition, % for hits at 17 µM; AlphaLISA ST2-Fc/biotin-IL-33 interaction, 1 h; actives 2.3% (n = 78,000); AID 1259354, 2018; Interleukin-1 receptor-like 1 (Homo sapiens), Q01638; in the data active = inhibition above about 30%
# Target sequence (Q01638 whole entry, looked up): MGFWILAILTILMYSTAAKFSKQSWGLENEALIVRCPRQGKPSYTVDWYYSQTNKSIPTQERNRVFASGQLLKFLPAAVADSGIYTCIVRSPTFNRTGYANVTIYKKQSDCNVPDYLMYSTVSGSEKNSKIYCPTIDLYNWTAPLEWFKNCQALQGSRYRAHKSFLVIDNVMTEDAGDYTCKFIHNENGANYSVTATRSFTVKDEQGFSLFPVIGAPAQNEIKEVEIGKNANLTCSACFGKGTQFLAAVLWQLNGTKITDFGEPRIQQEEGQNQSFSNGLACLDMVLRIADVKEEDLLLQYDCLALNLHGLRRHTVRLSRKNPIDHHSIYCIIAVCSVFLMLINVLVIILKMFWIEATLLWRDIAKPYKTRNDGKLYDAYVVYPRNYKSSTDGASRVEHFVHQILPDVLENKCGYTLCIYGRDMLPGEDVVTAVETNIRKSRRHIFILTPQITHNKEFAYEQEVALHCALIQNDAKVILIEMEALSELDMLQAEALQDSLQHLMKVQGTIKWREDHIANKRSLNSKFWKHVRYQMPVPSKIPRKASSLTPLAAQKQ
# * hit, by the source's call; i = inactive. This is one part of a sample in which hits are shown more often than they occur.
SMILES,ST2 IL33 inh
O=C1Nc2ccc(Br)cc2C(=O)N2CCN(C(=O)c3ccccc3)C[C@H]12,i
N#C/C(=C\c1cccs1)c1nc(-c2ccc(Cl)c(Cl)c2)cs1,i
CCn1nc(C(=O)NCc2ccc(OC)cc2)c2c1CCN(C(=O)CCCc1cccs1)C2,i
Cc1ccc2[nH]c(=O)nc(-c3ccccc3)c2c1,i
COCCCNC(=O)c1ccc([N+](=O)[O-])o1,i
O=C1C(Nc2ccccc2)=CC(=NS(=O)(=O)c2cccs2)c2ccccc21,86.0%*
Cc1ccc(C2(O)CCN(Cc3ccc(-c4ccccc4Cl)o3)CC2)nc1,i
CCOc1ccc(NC2=CC(=NS(=O)(=O)c3ccccc3)c3ccccc3C2=O)cc1,77.0%*
CCCCn1cnc2cc(NCc3ccc(Br)cc3)ccc21,i
O=C(NC[C@H]1O[C@@H](CO)[C@@H](O)[C@H]1N1CCN(c2ccccc2)CC1)N1CCOCC1,i
Cc1ccc([N+](=O)[O-])cc1N1C(=O)CC(Nc2ccc(N3CCOCC3)cc2)C1=O (configuration not stated),52.0%*
O=C1C=CC(=NOS(=O)(=O)c2ccc(Cl)cc2)C=C1,48.0%*
Cc1ccc(N=Cc2nc(-c3ccccc3F)oc2O)c([N+](=O)[O-])c1,34.0%*
COc1cc(OC)c(OC)cc1CN1CCN(Cc2cc(OC)c(OC)cc2[N+](=O)[O-])CC1,i
CN1CCc2[nH]c3c(Cl)cccc3c2C1,i
CCc1ccc(N=Cc2cccc([N+](=O)[O-])c2O)cc1,i
Cc1c(Cl)c([N+](=O)[O-])nn1CCCC(=O)Nc1cnn(Cc2ccc(Cl)cc2Cl)c1,i
O=C(O)c1cccc(CC2CCN(C(=O)CCc3cccnc3)CC2)c1,i
C=C1C(C)(C)[C@H]2CC[C@@]1(C(=O)N1CCC(CN3CCCC3=O)CC1)C2,i
O=C(Nc1ccc(Nc2ccccc2)cc1)C1CC1c1ccccc1 (configuration not stated),30.0%*
CSc1ccc(C2Nc3cccc4cccc(c34)N2)cc1,31.0%*
O=C1Nc2ccc(-c3ccccc3)cc2C(=O)N2CCN(C(=O)c3cccc(F)c3)C[C@H]12,i
CSc1ccc(C2Nc3ccccc3C(=O)N2c2ccc(C)cc2)cc1 (configuration not stated),i
CCOc1ccc(/C=C2\C(=O)NN(c3cccc(Br)c3)C2=O)cc1OCC,i
CC(C)Cn1cnc2c(N)nc3ccccc3c21,41.0%*
SMILES,ST2 IL33 inh
O=C(CC1CCCCC1)Nc1cccnc1,i
COc1ccc(-c2cc(CC3(NCC4CCCCC4)COC3)no2)cc1,i
CC1CCN(C(=O)c2cc3c(=O)oc4ccccc4c3s2)CC1,i
O=C(NC[C@H]1O[C@@H](CO)[C@@H](O)[C@H]1N1CCN(c2cccc(C(F)(F)F)c2)CC1)c1cccc(F)c1,i
C=CCn1cc(C(=O)NCCCC)c(=O)c2cc(S(=O)(=O)N3CCC(C)CC3)ccc21,i
Cc1ccccc1C1CCN(CCNC2CCN(C(=O)C(C)C)CC2)C1 (configuration not stated),i
C/C=C(/C)C(=O)Oc1c(OC)c(OC)cc2c1-c1c(cc(OC)c(OC)c1OC)C[C@](C)(O)[C@@H](C)C2,i
CC(CN(C)c1nc(-c2cccnc2)nc2c1cnn2C)N1CCOCC1 (configuration not stated),i
CC(C)SCCn1nc(C2CCCNC2)n(-c2ccccc2)c1=O (configuration not stated),i
CC(C)(C)c1ccc(Cn2c(=O)n(CC(=O)NCc3ccco3)c(=O)c3sccc32)cc1,i
CC(C)Cc1cc(C(=O)N2CC[C@H](CO)[C@H](O)C2)on1,i
CCCCNC(=O)c1cc(-c2ccncc2)nc2ccccc12,i
O=C(NCCCc1ccccc1)C1CC12CCN(C(=O)c1cccc(-c3ccccc3F)c1)CC2 (configuration not stated),i
CN(CCn1cccn1)c1nc(-c2cccnc2)nc2c1cnn2C,i
O=C(CSc1nc2ccccc2s1)Nc1ccccc1,i
CC(C)CC(C(=O)Nc1cccc(C(F)(F)F)c1)N1C(=O)c2ccccc2C1=O (configuration not stated),i
O=C1C(N2CCOCC2)=CC(=NS(=O)(=O)c2ccccc2)c2ccccc21,41.0%*
CCOc1ccc(/C=c2\sc3n(c2=O)CN(c2cccc(C(C)=O)c2)CN=3)cc1,31.0%*
CN(Cc1ccc2nonc2c1)C(=O)c1cn(CCc2ccccc2)nn1,i
CCN(CC)c1ccc(C(=O)Nc2nc3ccc4sc(C)nc4c3s2)cc1,i
O=C(Nc1ccc(I)cc1)c1ccc(Cl)cc1Cl,i
Cc1[nH]n(-c2ccccc2)c(=O)c1C=Nc1ccc([N+](=O)[O-])cc1Cl,i
C=CCOc1ccc(C2C(C(=O)OCC)=C(C)N=C3SCCC(=O)N32)cc1 (configuration not stated),i
CCc1cccc(NC2CC(=O)N(c3cccc(Cl)c3)C2=O)c1 (configuration not stated),i
CCc1ccc(NS(=O)(=O)c2ccc(OC)cc2)cc1,i
SMILES,ST2 IL33 inh
CC1CCN(C(=O)CCNC(=O)c2cn(CC3CCCNC3)nn2)CC1 (configuration not stated),i
N#Cc1cccc(NC(=O)N[C@H]2[C@H](O)[C@@H](N3CCCC3)[C@@H]3OC[C@H]2O3)c1,i
O=C(O)C1CC(=O)N(Cc2nc(-c3ccccc3)n[nH]2)C1 (configuration not stated),i
O=c1n(Cc2cccc(F)c2F)nc(C2CCNCC2)n1Cc1ccccc1,i
COc1cc(/C=C2\NC(=O)N(Cc3ccc(Cl)cc3)C2=O)cc(Cl)c1OCC(=O)O,i
O=C(Nc1ccc(F)cc1F)N1CCCCC1CN1CCOCC1 (configuration not stated),i
CC(=O)Nc1ccc(Nc2nc(C)cc(Nc3ccccc3)n2)cc1,i
CC(=O)Oc1ccc([C@H]2C(C#N)=C(N)OC3=C2C(=O)CC(C)(C)C3)cc1,i
C=C(C)CNc1nc2nonc2nc1NCCOC,i
N#CSC(C#N)Cc1ccccc1 (configuration not stated),33.0%*
Cc1ccc(C(=O)Nc2nc3ccc4nc(C)sc4c3s2)cc1,i
COc1ccc(S(=O)(=O)N(CC(=O)Nc2ccccc2Br)c2ccccc2)cc1,i
O=C(C1=CCCCC1)N(CC1CCN(C2Cc3ccccc3C2)CC1)CC1CCCO1 (configuration not stated),i
COc1ccc(/C=c2/sc3nc(-c4ccc(Cl)cc4)nn3c2=O)c(OC)c1,i
CC(C)Cc1cc(C(=O)Nc2ccc(C#N)cc2)no1,i
NC(=O)Cc1c[nH]c2cccc(O)c12,101.0%*
O=C(CNS(=O)(=O)c1ccc(Br)s1)N1CCN(C2CCCCC2)CC1,i
COc1ccc(Nc2cc(C)nc(Nc3ccc(NC(=O)CCC4CCCCC4)cc3)n2)cc1,40.0%*
c1cc2c(-c3ccc(CN4CCOCC4)cn3)cc(NC3CCCC3)nc2[nH]1,i
Cc1cc(N(C)C)nc(Nc2ccc(NC(=O)CCC3CCCC3)cc2)n1,i
COc1ccc(OCc2nc(C#N)c(N3CCCC3)o2)cc1,49.0%*
Cc1ccc(/C=C2\C(=O)Nc3ccc(Br)cc32)o1,30.0%*
COc1ccc(C2=N/C(=C\c3cccc(C(F)(F)F)c3)C(=O)O2)cc1OC,i
CCc1noc(CN(CC)Cc2ccc3cccc(O)c3n2)n1,i
O=C1N/C(=C\c2ccc([N+](=O)[O-])cc2)C(=O)N1Cc1ccc(Cl)cc1,i
COc1ccc(C(C)c2ccc(OC)cc2)cc1,i
O=c1[nH]c2ccc(S(=O)(=O)Nc3cccnc3)cc2s1,i
